# Test results reported in PubChem BioAssay AID651598 (Sanford-Burnham Center for Chemical Genomics, 2012).
# Values joined by “and” are separate entries in the source; they are usually repeats but may differ in a detail not shown here. Identical values can stand only once.
# Target: C-X-C chemokine receptor type 6 (Homo sapiens) (UniProt O00574)
# Assay: apelin receptor (APJ) antagonists, SAR follow-up, counter-screen for CXCR6 antagonist project, cell-based, beta-arrestin, DiscoveRx, panel, CHO-K1 (AID 651598)
# Settings: CHO-K1 PathHunter beta-arrestin luminescence, antagonist mode; run 3, at 80 µM (top of the series)
# Chain of C-X-C chemokine receptor type 6 (Homo sapiens) (O00574 whole entry, looked up): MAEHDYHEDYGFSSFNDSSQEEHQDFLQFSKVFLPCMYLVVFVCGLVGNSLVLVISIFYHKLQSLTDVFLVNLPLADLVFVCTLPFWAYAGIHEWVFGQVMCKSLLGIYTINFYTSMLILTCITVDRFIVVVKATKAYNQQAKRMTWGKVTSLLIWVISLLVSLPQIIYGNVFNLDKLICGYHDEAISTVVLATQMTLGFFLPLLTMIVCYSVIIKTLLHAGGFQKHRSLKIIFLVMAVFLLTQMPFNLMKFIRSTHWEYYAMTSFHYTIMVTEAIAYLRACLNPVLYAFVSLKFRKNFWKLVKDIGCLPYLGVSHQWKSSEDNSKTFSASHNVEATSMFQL
row,SMILES,inhibition
1,COc1cc(C(=O)NC2CC3CCCC(C2)N3CC(=O)Nc2ccccc2)cc(OC)c1OC (stereo not drawn),91% and 42.4% and 18.6%
2,COc1cc(C(=O)NC2CC3CCC(C2)N3CC(=O)Nc2ccccc2)cc(OC)c1OC (stereo not drawn),56.5% and 4.53%
3,COc1cc(C(=O)NC2CCN(CC(=O)Nc3ccccc3)CC2)cc(OC)c1OC,6.56%
